Assay outcomes from PubChem.
Menin MLL FP FL = inhibitors of human menin-MLL interaction, wild-type MLL peptide. Fluorescence polarization, fluorescein-MLL peptide displacement from menin. FP activity change, % at 61.4 µM. 290,000 tested, under 10 active; active = well fitted curve in the direction sought with a large enough effect in the polarisation, not every such curve was filed as active; inconclusive = small, poorly fitted or top-dose-only effect, or effect the other way, or a change in a side signal; inactive = no such curve, though single readings can be large or run the other way; the % refers to the polarisation; note: % of control where 0% means no effect
PINK1 modulator = modulators of PINK1 expression. Potency, µM (series often up to 76.6 µM), inactives show at the top dose activation (PINK1 increase), actives largely listed as activators. 0.2% of 410,000 active. PINK1 immunofluorescence, high-content cytometry, 24 h; active = well fitted activation curve with a large enough effect; inconclusive = small, poorly fitted or top-dose-only effect; cell line not stated here; note: potency is the fitted concentration of half-maximal effect; % of control where 0% means no effect; nearly all actives have a fitted effect of over 65% in size
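Cells are seeded, rested 12 hours, then given compound at five concentrations or DMSO for 24 hours. After fixation, blocking and antibody staining, PINK1 amount and mitochondrial localization are scored; CCCP serves as control.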
MLL CXXC-DNA inh = blocks binding of human MLL CXXC domain to DNA | Q03164 | MLL-CXXC / FITC-HOXA9 DNA fluorescence polarization | 0.037% of 290,000 active | Potency, µM (doses to about 115 µM), for inactives: at the highest dose activity change, negative = inhibition, hits mostly inhibitors; active = well fitted inhibition curve with a large enough effect in the polarisation, with a control signal flat, not every such curve was filed as active; inconclusive = small, poorly fitted or top-dose-only effect, or effect the other way, or a change in a side signal; inactive = no such curve, though single readings can be large or run the other way; the % refers to the polarisation; note: potency is the fitted concentration of half-maximal effect
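Fluorescence polarization: 7 uM MLL-CXXC (stock) preincubated 5 min with compounds, then 50 nM fluorescein-HOX-A9 DNA (stock) added; 30 min ambient. Buffer 50 mM Tris-HCl pH 7.5, 50 mM NaCl, 1 mM DTT, 0.05% BSA.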
Menin-MLL TR inh = menin-MLL binding inhibition, Texas Red mutant peptide | 0.23% of 270,000 active | Menin + Texas Red MLL mutant peptide, fluorescence polarization | O00255 | Potency, µM (titrated, usually from 61.6 µM), for inactives: at the highest dose FP activity change, negative = inhibition, hits mostly inhibitors | AID 1768; active = well fitted inhibition curve with a large enough effect in the polarisation, with a control signal flat, not every such curve was filed as active; inconclusive = small, poorly fitted or top-dose-only effect, or effect the other way, or a change in a side signal; inactive = no such curve, though single readings can be large or run the other way; the % refers to the polarisation; note: potency is the fitted concentration of half-maximal effect; % of control where 0% means no effect
Target sequence (O00255 whole entry, looked up): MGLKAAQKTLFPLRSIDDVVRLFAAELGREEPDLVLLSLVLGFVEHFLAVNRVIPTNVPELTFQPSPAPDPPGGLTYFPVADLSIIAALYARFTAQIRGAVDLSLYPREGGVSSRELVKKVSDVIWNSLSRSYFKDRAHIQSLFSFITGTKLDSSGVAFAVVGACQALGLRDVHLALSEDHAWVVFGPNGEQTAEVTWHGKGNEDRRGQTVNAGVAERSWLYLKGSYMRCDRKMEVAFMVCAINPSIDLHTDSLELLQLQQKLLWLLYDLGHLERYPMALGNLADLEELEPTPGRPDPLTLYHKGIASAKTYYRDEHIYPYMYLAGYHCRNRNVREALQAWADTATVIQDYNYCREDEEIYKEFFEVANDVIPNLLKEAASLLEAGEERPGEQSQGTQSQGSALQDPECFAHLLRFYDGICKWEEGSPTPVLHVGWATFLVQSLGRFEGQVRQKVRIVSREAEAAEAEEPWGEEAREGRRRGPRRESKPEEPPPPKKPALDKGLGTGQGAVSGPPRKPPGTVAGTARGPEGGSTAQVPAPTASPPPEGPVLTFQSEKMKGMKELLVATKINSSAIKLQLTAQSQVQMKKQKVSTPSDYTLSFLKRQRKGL
ClpP mod = qHTS Assay for Activators of ClpP; purified B. subtilis ClpP, FRET peptide cleavage, 20 min; AID 651965, 2013; Potency, µM (titrated, usually from 57.5 µM), for the others: top-dose activity change, negative = active; ATP-dependent Clp protease proteolytic subunit (Bacillus subtilis (strain 168)), P80244; 1.9% of 340,000 active; active = well fitted falling curve with a large enough effect; inconclusive = small, poorly fitted or top-dose-only effect; inactive = no such curve, though single readings can be large or run the other way; note: potency is the fitted concentration of half-maximal effect; the source files actives as falling curves though it sought activators and does not explain the sign; nearly all actives have a fitted effect of over 65% in size
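FRET quenching reversal measured ClpP activation: 10 microg/mL B. subtilis ClpP at pH 8 with the FRET-FV decapeptide, read at 430 nm after 320 nm excitation. The 20-min minus 0-min signal was scaled between DMSO/no-enzyme wells and ADEP (5.8 microM final).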
Epigenetic reg = regulators of epigenetic silencing causing reporter derepression in mouse cells. AID 1865. murine LDR cells, GFP reporter derepression, 30 h. 0.2% of 280,000 active. Potency, µM (series often up to 53.9 µM), for inactives: at the top dose GFP activation, actives largely listed as activators; active = well fitted activation curve with a large enough effect; inconclusive = small, poorly fitted or top-dose-only effect; note: potency is the fitted concentration of half-maximal effect; % of control where 0% means no effect; nearly all actives have a fitted effect of over 60% in size
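Derepression of a silenced CMV-GFP reporter in murine LDR cells is scored by enumerating GFP-positive cells with a laser-scanning microplate cytometer after 30 hours of treatment at 37 C.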
An asterisk follows results filed as active; ? = inconclusive; . = no result given; ! = not active in a repeat; [ ] = dose if it differs, or a comment. The list is not random: actives were taken first. Their share in the collection is about 1.9%.

SMILES	Menin MLL FP FL	PINK1 modulator	MLL CXXC-DNA inh	Menin-MLL TR inh	ClpP mod	Epigenetic reg
COc1ccccc1CC(=O)Nc1cc2oc3ccccc3c2cc1OC	4	7%[38.3 µM]	3%	19%	32µM*	-1%
C(=C\c1nc(N2CCCCCC2)c2ccccc2n1)/c1ccccc1	15	35µM*	-13%	2%	32µM*	3%
CCC(=O)Nc1cccc2c1C(=O)N(C)C2=O	1	2%	15%	-18%	25µM*	1%
C=CCn1c(N)c(C(=O)OCCC)c2nc3ccccc3nc21	2	2%	-1%	-2%	?	-2%
CCN(Cc1ccncc1)Cc1ccc2c(c1)CN(C(=O)c1ccc(C#CC(C)(C)O)o1)CCO2	.	0%	.	.	.	.
COc1ccc(-c2ccc([C@H]3[C@H]4C=CC[C@@H](C)[C@@H]4C(=O)N3Cc3ccccc3)c(F)c2)cc1	2	2%	-3%	.	20µM*	-1%
C[C@H](CO)N1C[C@H](C)[C@@H](CN(C)S(=O)(=O)c2cccs2)Oc2ccc(NC(=O)c3ccncc3)cc2C1=O	.	2%	.	.	1%	.
COc1ccc(S(=O)(=O)Nc2ccccc2C(=O)Nc2nc(-c3ccc(F)cc3)cs2)cc1OC	0	?	-8%	?	16µM*	-1%
Cc1ccc(C)c(S(=O)(=O)Nc2ccccc2C(=O)Nc2ccc(S(=O)(=O)Nc3ncccn3)cc2)c1	7	3%	-2%	?	25µM*	0%
O=C(O)CCS(=O)(=O)c1nc(-c2cccs2)cc(C(F)(F)F)n1	-1	9%[38.3 µM]	4%	0%	14µM*	-1%
CN(C)CCN(Cc1cc2cc3c(cc2[nH]c1=O)OCO3)C(=S)NCC1CCCO1 (configuration not stated)	5	1%	-3%	-6%	.	-1%
Cc1ccccc1OCc1nnc(SCC(=O)Nc2ccc3c(c2)oc2ccccc23)n1C	-2	13µM*	33%	15%	14µM*	1%
O=c1oc2cc(O)ccc2cc1-c1nc2c(s1)CCc1ccccc1-2	?	1%	?	?	20µM*	?
CCn1nc(C)c(NC(=O)/C=C/c2ccc(OC)c(COc3ccc(Cl)cc3Br)c2)c1C	1	10%	-6%	13%	-3%	?
Cc1ccc2[nH]c(=O)c(CN(CCO)C(=O)N(C)C)cc2c1	.	12%[38.3 µM]	.	.	28µM*	.
CN(C)c1c(Cl)cc(/C=C/c2ccnc3ccccc23)cc1Br	.	.	.	.	-1%	.
CCN1C(=O)c2cccc3c(S(=O)(=O)N(C(=O)c4ccncc4)c4ccc(OC)cc4)ccc1c23	-2	2%	8%	-10%	?	0%
COc1cc(=O)n2c(c1C(=O)N(C)Cc1nonc1C)CCN(CC1CC=CCC1)CC2 (configuration not stated)	.	-1%	.	.	.	.
CC(=O)Nc1ccc(Br)c2ccccc12	-1	-1%	3%	-3%	.	3%
CCOC(=O)/C=C1\CN(Cc2ccc(OC)cc2)S(=O)(=O)c2ccc(C(F)(F)F)cc21	.	.	.	.	-1%	.
CCOC(=O)c1c(-c2ccc(C)cc2)csc1/N=C/N(C)C	2	0%	-4%	-7%	2%	0%
Cc1cc(C(=O)Nc2ccccc2-c2nc(CNC(=O)C3COc4ccccc4O3)c(C)o2)c(C)o1 (configuration not stated)	.	0%	.	.	.	.
COc1ccccc1NC(=O)Cn1c(=O)n(Cc2ccccc2)c(=O)c2c1c1cc(C)ccc1n2C	.	1%	.	.	4%	-2%
CCN(CC)c1ccc(/C=C/c2cc(-c3ccccc3)c3ccccc3n2)cc1	?	1%	?	.	-4%	3.2µM*
Cc1cccc(C(=O)NCc2cn3cccc(C)c3n2)c1	.	0%	.	.	-6%	-4%
SMILES	Menin MLL FP FL	PINK1 modulator	MLL CXXC-DNA inh	Menin-MLL TR inh	ClpP mod	Epigenetic reg
COc1ccc(-c2noc(C3CCCN(C(=O)c4ccccc4OC)C3)n2)cc1OC (configuration not stated)	3	-1%[38.3 µM]	-3%	?	-2%	-1%
Cc1cccc(-n2[nH]c(C)c(C=Nc3ccc4[nH]c(=O)[nH]c4c3)c2=O)c1	1	32µM*	-25%	7%	-1%	?
CCCCn1c(=O)n(C)c(=O)c2c(C(F)(F)F)cc(-c3ccncc3)nc21	4	0%	9%	-8%	?	-1%
CCCCS(=O)(=O)Nc1ccc2ncn(C)c(=O)c2c1	-4	-2%[38.3 µM]	-1%	-7%	32µM*	0%
O=C(Nc1nc(-c2ccc(S(=O)(=O)N3CCCC3)cc2)cs1)C1COc2ccccc2O1 (configuration not stated)	5	0%	20%	10µM*	-17%	-1%
COc1cccc(-c2sc3cc(OC)c(OC)cc3c2-c2ccc(OCCN3CCCCC3)cc2)c1	.	-1%	.	.	28µM*	.
Cc1ccc(C2NC(=O)c3ccccc3N2)s1 (configuration not stated)	1	?	-4%	3%	28µM*	0%
O=C(COC(=O)c1ccc2[nH]c3c(c2c1)CCCC3)Nc1ccccc1Cl	0	9%	0%	6%	3%	-5%
O=C1c2cnc3nc(SCc4ccc(Cl)cc4)nn3c2CC2c3ccccc3CCN12 (configuration not stated)	5	0%	8%	-16%	32µM*	-1%
CSc1ccccc1C(=O)NCC1Cc2cc(F)cc(-c3cnccn3)c2O1 (configuration not stated)	.	2%	.	.	.	.
Cc1csc(SCC(=O)N2CCOc3ccc(C(O)C4CCCCC4)cc3C2)n1 (configuration not stated)	.	1%	.	.	.	.
O=C(CSCc1c(Cl)cccc1Cl)Nc1ccc2c(c1)OCCO2	-1	2%	12%	1%	16µM*	0%
CC(NC(=O)c1ccco1)c1nnc2n1CCN(Cc1ccc(N(C)C)cc1)CC2 (configuration not stated)	.	1%	.	.	.	.
Nc1ccc2nc(-c3ccc(N)c(Cl)c3)[nH]c2c1	-1	-2%	19%	?	3.5µM*	2%
CCCCN(Cc1cc2cc(OC)ccc2[nH]c1=O)C(=O)c1ccccn1	1	1%	5%	-20%	20µM*	-6%
C=CCSc1nnc(C2CCCN(Cc3ccccc3O)C2)n1C (configuration not stated)	.	0%	.	.	.	.
Cc1c2ccccc2cc[n+]1C	.	0%	.	.	5%	.
Cc1cn(C2OC(COC(=O)c3ccccc3)C(OC(=O)c3ccccc3)C2OC(=O)c2ccccc2)c(=O)[nH]c1=O (configuration not stated)	1	-1%[38.3 µM]	-10%	-6%	-1%	-1%
Cc1cccc(-c2cc3nc(C)cc(C)n3n2)c1	3	2%	2%	-1%	.	0%
Cc1ccc2c(c1)CN(C(=O)CC(c1ccccc1)c1ccco1)CC(C)O2 (configuration not stated)	.	0%	.	.	.	.
Cc1cc(C(=O)COc2ccccc2C(N)=O)c(C)n1C	4	2%	?	21%	28µM*	1%
CCc1c(C)nc2cc(-c3cc(OC)cc(OC)c3)nn2c1N1CCCC1	0	?	-3%	17%	-30%	-2%
COc1ccc(C)cc1NC(=O)COC(=O)c1ccccc1SCC(=O)N1CCCC1	.	5%	.	.	28µM*	.
Cc1cccc(CNC(=O)c2cnn(-c3nccc(-c4ccccc4C(F)(F)F)n3)c2C)n1	.	0%	.	.	.	.
